Measurements from the supplement of paper PMC10338343.
± gives the standard deviation.

system: MILI (PIWIL2) piRISC loaded with L1MC piRNA (26 nt); assay: pre-steady-state target cleavage rate (min^-1); guide: L1MC piRNA 5'p-UAACUAAAUACUAUGCAAGCUGUAGG; MIWI and MILI are mouse PIWI proteins and EfPiwi is from a freshwater sponge; tags in brackets are library labels; higher = faster piRNA-guided slicing of the target; conditions: auxiliary factor: 500 nM mouse GTSF1
Description: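 Cleave-'n-Seq: a library of target RNAs (target site embedded in constant flanks, ACAGCATTCCGCGTTAGTGATATCCG... 5' flank; DNA-blocked outside the site) at 0.1 nM was incubated with 1 nM active mouse MILI or MIWI piRISC (synthetic 5'-monophosphorylated piRNA guide) with or without 500 nM mouse GTSF1 at 33 °C for 1 min to 16 h. Uncleaved targets were sequenced and normalised to non-target controls, and the pooled three trials were fitted to a burst-and-steady-state model to give the pre-steady-state cleavage rate (min^-1; k3 is constrained to at most 1e-4). Sequence is the target site only; target names encode pairing extent (gX:gY) and contiguous / 1-mismatch / 2-mismatch / bulge geometry. Fits with R² ≤ 0 are excluded.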

Sequence	pre-steady-state target cleavage rate
UCCUGCUACAGCUUGCAUAGUAUUUAGCUUA	0.161 ± 0.037
UCCUGGAUCAUGCUUGCAUAGUAUUUAGUUA	0.18 ± 0.019
UCCUGGAUGUCGUUGCAUGGUAUUUAGUUA	0.0354 ± 0.01
UCCUCCUACAGGAUGCAUAGUAUUUAGUUA	0.273 ± 0.013
UCCUGCUACAGCUUGCAUAGUAUUUAAUUA	0.126 ± 0.03
UCCUGGAUGUCGUGGCAUAGUAUUUAGUUA	0.0441 ± 0.011
UCCUGGAUCAGCUAGCUUAGUAUUUAGUUA	0.214 ± 0.018
UCCUGGAUGAGCUUGCAUAGUAUUUAGCUUA	0.104 ± 0.026
UCCUGGUACAGCUUGCAUAGUUUUUACAAA	0.0185 ± 0.0077
UCCUCCUACAGCUUGCAGAGUAUUUAGUUA	0.218 ± 0.021
UCCUGGAUCAGCUUGCUUAGUAUUUAGUUA	0.248 ± 0.019
UCCUGGAUGUCCUUGCAUAGUAUUUAGUA	0.0747 ± 0.012
UCCUCCUACAGCUUGCAUAGUAUUUGAGUUA	0.199 ± 0.028
UCCUGGAUGUCGAACCAUAGUAUUUACAAA [g5:g15:cont:t1A]	< 0.0001
UCCUGCUUCAGCUAGCAUAGUAUUUAGUUA	0.322 ± 0.02
UCCUCCUACACGUUGCAUAGUAUUUACAAA	0.062 ± 0.019
UCCUGGAUGUCCUUGCAUUGUAUUUAGAUA	0.0401 ± 0.011
UCCUGGUACAGCUUGCAUAGUAAUUUAGUUA	0.186 ± 0.025
UCCUGGAUCAGGAUGCAUAGUAUUUAGUUA	0.156 ± 0.012
UCCUCCUACAGCUAUGCAUAGUAUUUAGUUA	0.267 ± 0.02
UCCUGGUAGAGCUUGCAUAGUAUUUAGUUA	0.245 ± 0.015
UCCUGCUACUGCUUCCAUAGUAUUUAGUUA	0.0453 ± 0.014
UCCUCGUACAGCUUGCAUAGUAUUUAGAAA	0.131 ± 0.024
UCCUCCUACUGCUUGCAAAGUAUUUAGUUA	0.138 ± 0.011
UCCUGCUACAGCUUGGAUAGUAUUAAGUUA	0.198 ± 0.031

same assay, conditions: auxiliary factor: none (no GTSF1)

Sequence	pre-steady-state target cleavage rate
UCCUGGAUCAUGCUUGCAUAGUAUUUAGUUA	0.00983 ± 0.0024
UCCUGGAUGUCGUUGCAUGGUAUUUAGUUA	0.00854 ± 0.0034
UCCUCCUACAGGAUGCAUAGUAUUUAGUUA	0.00736 ± 0.0024
UCCUGGAUGUCGUGGCAUAGUAUUUAGUUA	0.00558 ± 0.0029
UCCUGGAUCAGCUAGCUUAGUAUUUAGUUA	0.00868 ± 0.002
UCCUCCUACAGCUUGCAGAGUAUUUAGUUA	0.00823 ± 0.0022
UCCUGGAUCAGCUUGCUUAGUAUUUAGUUA	0.0092 ± 0.0031
UCCUGGAUGUCCUUGCAUAGUAUUUAGUA	0.00356 ± 0.0024
UCCUCCUACAGCUUGCAUAGUAUUUGAGUUA	0.00484 ± 0.0026
UCCUGCUUCAGCUAGCAUAGUAUUUAGUUA	0.00715 ± 0.0018
UCCUGGUACAGCUUGCAUAGUAAUUUAGUUA	0.0129 ± 0.0045
UCCUGGAUCAGGAUGCAUAGUAUUUAGUUA	0.00724 ± 0.0018
UCCUCCUACAGCUAUGCAUAGUAUUUAGUUA	0.00637 ± 0.0022
UCCUGGUAGAGCUUGCAUAGUAUUUAGUUA	0.00842 ± 0.0022
UCCUCCUACUGCUUGCAAAGUAUUUAGUUA	0.00644 ± 0.0018
UCCUGCUACAGCUUGGAUAGUAUUAAGUUA	0.00579 ± 0.002
